The results in this text go back to PMC5540273 (PLoS ONE, 2017).

Among the test systems are AURKA; AURKB; AURKC; AXL; BLK; BMPR1A; BMPR1B; BMPR2; BMX; BRAF; BRSK1; BRSK2; BTK; BUB1; CAMK1B; CAMK1D; CAMK1G.
Holding throughout (details): concentration: 1 μM,replicates: in singlicate; n = 1
In the next experiment the test system is T1, ASK2.
T1 construct: gene MAP3K6

A further experiment concerns T2, BIKE.
T2 construct: gene BMP2K

The next experiment relates to T3, BRK.
T3 construct: gene PTK6
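Note: KINOMEscan kinase panel screen.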

On to `NC(=O)c1cc(-c2ccccc2)cc2c(C3CCNCC3)c[nH]c12` [GSK301362], for which the “%Inh” value in the experiment with ASK2 is 2%; in the experiment on AURKA, 6%; in the experiment with AURKB, 1%; in the experiment on AURKC it was 57%; in the experiment with AXL, 47%; in the experiment on BIKE, 65%. Further, the “%Inh” value stood at 16% with BLK; 28% in the experiment on BMPR1A; 0% with BMPR1B; 4% in the experiment with BMPR2; 5% in the experiment on BMX; 3% in the experiment with BRAF. Further, the “%Inh” value turned out to be 16% with BRK; 20% in the experiment on BRSK1; 18% in the experiment on BRSK2; 0% in the experiment on BTK; 8% with BUB1; 87% in the experiment with CAMK1B. The results for the “%Inh” value with CAMK1D and with CAMK1G were 69% and 18%, respectively.
For `Cc1n[nH]c2ccc(-c3cc(OC[C@@H](N)Cc4ccccc4)cnc3-c3ccoc3)cc12.O=C(O)C(F)(F)F.O=C(O)C(F)(F)F` [GSK507358], the “%Inh” value with ASK2 stood at 4%; in the experiment on AURKA, 0%; with AURKB, 0%; with AURKC it was 0%; with AXL, 0%; in the experiment on BIKE, 81%. The “%Inh” value in the experiment with BLK stood at 6%; in the experiment with BMPR1A, 0%; with BMPR1B, 0%; in the experiment with BMPR2 it was 14%; in the experiment with BMX it was 0%; with BRAF, 0%. Further, the “%Inh” value was 0% with BRK; 0% in the experiment with BRSK1; 0% in the experiment on BRSK2; 83% with BTK; 95% in the experiment with BUB1; 27% in the experiment on CAMK1B. Moreover, the “%Inh” value with CAMK1D worked out at 45%; with CAMK1G it was 18%.
As for `CCn1c(-c2nonc2N)nc2c(C#CC(C)(C)O)nc(OCCN)cc21.Cl.Cl` [GSK902056], the “%Inh” value with ASK2 came to 20%; in the experiment on AURKA, 27%; in the experiment on AURKB, 38%; in the experiment with AURKC, 0%; in the experiment with AXL it was 0%; in the experiment with BIKE it was 20%. For the same molecule, the “%Inh” value in the experiment on BLK is listed as 7%; with BMPR1A, 6%; in the experiment on BMPR1B it was 0%; in the experiment on BMPR2, 3%; with BMX it was 11%; in the experiment on BRAF, 38%. The “%Inh” value with BRK was determined as 1%; with BRSK1, 6%; in the experiment with BRSK2, 0%; in the experiment on BTK, 0%; in the experiment on BUB1, 22%; in the experiment on CAMK1B it was 29%. Moreover, the “%Inh” value with CAMK1D and with CAMK1G was 0% in each case.
Take `Cl.Oc1cc(-c2nc(-c3ccccc3)[nH]c2-c2ccncc2)ccc1Cl` [SB-386023]: the “%Inh” value in the experiment on ASK2 is 27%; in the experiment on AURKA, 22%; in the experiment on AURKB, 19%; with AURKC, 0%; with AXL, 42%; in the experiment with BIKE it was 3%. Moreover, the “%Inh” value is listed as 48% in the experiment with BLK; 9% in the experiment with BMPR1A; 61% in the experiment with BMPR1B; 32% with BMPR2; 0% in the experiment on BMX; 31% with BRK. Moreover, the “%Inh” value was determined as 0% in the experiment on BRSK1; 1% with BRSK2; 0% with BTK; 92.5% with BUB1; 0% with CAMK1B; 27% in the experiment with CAMK1D. Further, the “%Inh” value in the experiment on CAMK1G came to 74%.
For the molecule `CN(C)CCOc1ccc(-c2cc(-c3c[nH]nc3-c3ccccn3)ccn2)cc1` [GW835314], the “%Inh” value in the experiment with ASK2 is on record as 24%; in the experiment with AURKA, 0%; in the experiment with AURKB it was 5%; with AURKC, 12%; in the experiment on AXL it was 49%; with BIKE, 4%. In addition, the “%Inh” value turned out to be 14% in the experiment with BLK; 13% in the experiment on BMPR1A; 74% in the experiment with BMPR1B; 69% with BMPR2; 32% in the experiment with BMX; 16% in the experiment on BRAF. The “%Inh” value in the experiment with BRK is listed as 9%; in the experiment on BRSK1 it was 24%; in the experiment on BRSK2, 26%; in the experiment on BTK it was 0%; in the experiment with BUB1 it was 0%; with CAMK1B it was 0%. For the same molecule, the “%Inh” value came to 10% in the experiment with CAMK1D and 7% in the experiment on CAMK1G.
Consider `Cl.Cl.NC[C@H](CC1CCCCC1)NC(=O)c1cc(Br)c(-c2ccnc3[nH]ccc23)s1` [GSK1581427], for which the “%Inh” value in the experiment with ASK2 amounted to 17%; in the experiment on AURKA, 63%; in the experiment on AURKB it was 62%; with AURKC it was 95%; in the experiment with AXL it was 86%; in the experiment with BIKE it was 100%. In addition, the “%Inh” value worked out at 0% in the experiment with BLK; 0% with BMPR1A; 0% in the experiment on BMPR1B; 8% with BMPR2; 0% in the experiment with BMX; 0% in the experiment with BRAF. Also, the “%Inh” value in the experiment on BRK is 9%; with BRSK1, 0%; in the experiment with BRSK2, 0%; in the experiment with BTK, 0%; with BUB1, 13%; with CAMK1B it was 0%. The “%Inh” value in the experiment with CAMK1D was determined as 11%; in the experiment on CAMK1G, 0%.
For `CC(C)Nc1cc(-c2ccc3c(N)n[nH]c3c2)nc(N)n1` [GSK2221681], the “%Inh” value in the experiment with ASK2 is recorded as 0%; in the experiment on AURKB, 0%; in the experiment on AURKC, 40%; in the experiment on AXL, 0%; in the experiment with BIKE, 90.7%; in the experiment on BLK, 3%. Also, the “%Inh” value is reported as 0% with BMPR1A; 0% in the experiment with BMPR1B; 0% in the experiment with BMPR2; 3% in the experiment on BMX; 0% with BRAF; 14% with BRK. In addition, the “%Inh” value in the experiment on BRSK1 is 11%; with BRSK2, 17%; in the experiment on BTK, 0%; in the experiment on BUB1, 80%; in the experiment on CAMK1B, 26%; in the experiment with CAMK1D, 13%. Also, the “%Inh” value with CAMK1G was 10%.
Regarding `Cc1ccc(-n2nc(C(C)(C)C)cc2NC(=O)Nc2ccc(OCCN3CCOCC3)c3ccccc23)cc1` [GW839464], the “%Inh” value in the experiment on ASK2 is given as 0%; in the experiment on AURKA, 0%; in the experiment on AURKB it was 1%; in the experiment with AURKC, 0%; in the experiment with AXL, 12%; in the experiment with BIKE it was 0%. Further, the “%Inh” value with BLK is 19%; in the experiment on BMPR1A it was 26%; in the experiment with BMPR1B it was 4%; in the experiment with BMPR2, 6%; in the experiment with BMX, 4%; in the experiment on BRK, 4%. The “%Inh” value in the experiment with BRSK1 is 6%; with BRSK2, 0%; in the experiment with BTK, 0%; in the experiment with BUB1, 0%; with CAMK1B it was 0%; in the experiment with CAMK1D, 4%. The “%Inh” value in the experiment on CAMK1G is given as 6%.
